Reference: PubChem BioAssay
The source made the active and inactive calls.

Assays:
[1] = A549 cell viability effects, profiling panel, calcein-AM fluorescence, 48 h, basal (AID 1162); settings: higher = more signal; further: test concentration not given here
[2] = adipocyte viability effects, profiling panel, cell-based, 3T3-L1 adipocytes, calcein-AM fluorescence, 48 h, basal (AID 1163); settings: 3T3-L1 adipocytes viability, higher = more signal; further: test concentration not given here
[3] = HepG2 cell viability effects, profiling panel, calcein-AM fluorescence, 48 h, basal (AID 1164); settings: higher = more signal; further: test concentration not given here
[4] = MM1S cell viability effects, profiling panel, calcein-AM fluorescence, 48 h, basal (AID 1165); settings: higher = more signal;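 further: viability of MM1S multiple myeloma cells under basal unstimulated conditions; test concentration not given here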
[5] = basal RPMI8226 viability, no added stimulus, profiling panel, cell-based, calcein-AM fluorescence, 48 h, PK04 Diversity Set (AID 1166); settings: RPMI8226 myeloma viability, higher = more signal;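 further: cells grown under basal conditions without added stimulus; test concentration not given here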
[6] = basal HepG2 mitochondrial membrane potential changes, profiling panel, cell-based, JC-1 fluorescence, 24 h, 100 nL compound (AID 1167); settings: higher = more signal; further: test concentration not given here
[7] = basal 3T3-L1 adipocyte mitochondrial potential changes, profiling panel, cell-based, JC-1 fluorescence, 3T3-L1 adipocytes, 24 h, 100 nL compound (AID 1168); settings: JC-1 mitochondrial fluorescence, higher = more signal, called active from +8 up or from −8 down; further: test concentration not given here
[8] = basal RPMI8226 mitochondrial membrane potential changes, profiling panel, cell-based, JC-1 fluorescence, 24 h, 100 nL compound (AID 1169); settings: RPMI8226 myeloma, JC-1 mitochondrial potential fluorescence, higher = more signal; further: test concentration not given here
[9] = basal MM1S mitochondrial membrane potential changes, profiling panel, cell-based, JC-1 fluorescence, 24 h, 100 nL compound (AID 1170); settings: higher = more signal; further: test concentration not given here
[10] = A549 lung cancer cell viability effects, profiling panel, resazurin fluorescence, 24 h, PK04 Diversity Set (AID 1171); settings: higher = more signal, called active from +8 up or from −8 down; further: test concentration not given here
[11] = HepG2 liver cancer cell viability effects, profiling panel, resazurin fluorescence, 24 h, PK04 Diversity Set (AID 1172); settings: higher = more signal; further: test concentration not given here
[12] = basal S. cerevisiae growth modulation, no modifier, primary screen, OD600, strain BY4716, 24 h, basal condition (AID 1173); settings: OD600, 24 h, higher = more signal, called active from +8 up or from −8 down
[13] = MM1S myeloma cell viability, profiling panel, resazurin fluorescence, basal, 24 h, PK04 Diversity Set (AID 1174); settings: higher = more signal, called active from +8 up or from −8 down;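 further: MM1S multiple myeloma cell line; test concentration not given here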
[14] = target: Dihydroorotate dehydrogenase (quinone), mitochondrial (Plasmodium falciparum (isolate 3D7)) (UniProt Q08210); experiment: PfDHODH enzyme inhibitors, primary screen, biochemical, C-terminal His tag, absorbance 600 nm (AID 1175); settings: DCIP absorbance 600 nm, higher = more signal, called active from +8 up or from −8 down;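 further: recombinant parasite enzyme with a five histidine tag at its C terminus; test concentration not given here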
Chain of Dihydroorotate dehydrogenase (quinone), mitochondrial (Plasmodium falciparum (isolate 3D7)) (Q08210 whole entry, looked up): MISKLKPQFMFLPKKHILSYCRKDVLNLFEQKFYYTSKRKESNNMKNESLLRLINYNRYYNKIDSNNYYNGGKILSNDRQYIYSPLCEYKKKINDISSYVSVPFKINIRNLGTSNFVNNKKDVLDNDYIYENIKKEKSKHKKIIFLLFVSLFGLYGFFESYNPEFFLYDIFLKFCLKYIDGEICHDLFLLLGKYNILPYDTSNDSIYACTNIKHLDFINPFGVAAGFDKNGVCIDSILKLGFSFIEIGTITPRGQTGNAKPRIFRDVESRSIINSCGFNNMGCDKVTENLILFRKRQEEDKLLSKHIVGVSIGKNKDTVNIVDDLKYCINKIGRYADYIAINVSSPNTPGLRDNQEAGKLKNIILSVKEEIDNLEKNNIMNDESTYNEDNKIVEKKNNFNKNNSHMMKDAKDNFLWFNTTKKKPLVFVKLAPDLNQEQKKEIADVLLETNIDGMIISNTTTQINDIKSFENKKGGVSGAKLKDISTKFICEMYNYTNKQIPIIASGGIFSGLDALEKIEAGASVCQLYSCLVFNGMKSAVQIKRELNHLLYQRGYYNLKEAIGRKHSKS

[15] = S. cerevisiae RM11-1a growth modifiers, primary screen, strain RM11-1a, OD600, basal, 24 h (AID 1177); settings: OD600, 24 h, higher = more signal, called active from +8 up or from −8 down;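 further: cultures grown under basal conditions with no added stressor; test concentration not given here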
[16] = E. coli acrAB mutant growth effects, primary screen, E. coli filamentation inducers, strain DRC39, OD650, 24 h (AID 1178); settings: higher = more signal, called active from +8 up or from −8 down;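 further: growth measured as culture turbidity by optical density at 650 nm; test concentration not given here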
[17] = E. coli acrAB mutant growth effects, primary screen, E. coli filamentation inducers, strain DRC39, OD650, 48 h (AID 1179);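 further: screen aims at cell division blockers that make cells filament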; settings: E. coli DRC39 delta-acrAB growth, higher = more signal, called active from +8 up or from −8 down
[18] = RPMI8226 myeloma cell viability, profiling panel, resazurin fluorescence, basal, 24 h, PK04 Diversity Set (AID 1180); settings: higher = more signal;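 further: RPMI8826 multiple myeloma cell line at 5000 cells per well; test concentration not given here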
[19] = target: E3 ubiquitin-protein ligase XIAP (Homo sapiens) (UniProt P98170); experiment: XIAP binders, primary screen, biophysical, small-molecule microarray, fluorescence 635 nm (AID 1181); settings: small-molecule microarray binding, higher = more signal;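 further: score merges 667 nm emission and signal to noise over triplicate slides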
Chain of E3 ubiquitin-protein ligase XIAP (Homo sapiens) (P98170 whole entry, looked up): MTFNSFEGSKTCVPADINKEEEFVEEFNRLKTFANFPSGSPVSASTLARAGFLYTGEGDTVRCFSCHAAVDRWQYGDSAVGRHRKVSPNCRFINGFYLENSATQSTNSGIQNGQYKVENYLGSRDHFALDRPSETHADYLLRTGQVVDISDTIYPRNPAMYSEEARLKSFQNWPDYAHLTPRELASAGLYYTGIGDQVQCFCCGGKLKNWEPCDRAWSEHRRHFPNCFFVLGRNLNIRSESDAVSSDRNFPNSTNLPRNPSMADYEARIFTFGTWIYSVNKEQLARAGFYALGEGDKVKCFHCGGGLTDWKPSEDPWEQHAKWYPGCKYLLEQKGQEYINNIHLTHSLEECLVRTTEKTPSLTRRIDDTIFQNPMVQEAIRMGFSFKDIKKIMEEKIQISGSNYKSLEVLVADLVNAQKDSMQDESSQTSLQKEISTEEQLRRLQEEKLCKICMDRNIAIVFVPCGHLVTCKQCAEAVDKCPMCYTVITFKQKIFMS

Structure (SMILES) | z-score [1] | z-score [2] | z-score [3] | z-score [4] | z-score [5] | z-score [6] | z-score [7] | z-score [8] | z-score [9] | z-score [10] | z-score [11] | z-score [12] | z-score [13] | composite z-score [14] | z-score [15] | z-score [16] | z-score [17] | z-score [18] | composite z-score [19]
COc1cccc([C@@H]2[C@@H](C)CC[C@H]3C(=O)N(C)[C@@H](C(C)C)C(=O)N23)c1 | 0.908 | 0.323 | 0.445 | 0.344 | 1.44 | 0.0824 | 0.517 (inactive) | -0.338 | 0.64 | 0.65 (inactive) | 0.989 | -1.32 (inactive) | 0.708 (inactive) | 0.295 (inactive) | 0.192 (inactive) | 0.847 (inactive) | 0.836 (inactive) | 1.67 | 0.258
C[C@H]1NC(=O)[C@@H](C)NC(=O)[C@@]23C(=O)N[C@@H](Cc4ccccc4)C2[C@H](C)[C@@]2(C)O[C@H]2C3/C=C/C/C=C\CNC1=O (some centres not stated) | 0.0575 | 0.43 | 0.205 | -0.0933 | -0.0009 | 1.24 | 0.408 (inactive) | -0.266 | 1.66 | 0.381 (inactive) | 0.0975 | -0.811 (inactive) | 1.02 (inactive) | 0.254 (inactive) | 0.776 (inactive) | 2.33 (inactive) | 1.58 (inactive) | 1.02 | -0.198
CSCC[C@@H]1NC(=O)CC=C[C@@H](C)COC(=O)[C@H](CCSC)NC(=O)CC=C[C@@H](C)COC1=O | 0.364 | 1.7 | 0.0574 | 0.0493 | 0.0542 | 0.79 | 0.647 (inactive) | 0.508 | 0.388 | 0.376 (inactive) | 0.413 | -1.37 (inactive) | 0.94 (inactive) | 0.576 (inactive) | -1.46 (inactive) | -0.251 (inactive) | -0.407 (inactive) | 0.613 | -0.243
CO[C@H]1COC(=O)[C@H](C)NC(=O)CC=C[C@@H](C)[C@H](NS(=O)(=O)c2ccc(C)cc2)COC(=O)CC=C[C@@H]1C | -0.199 | 1.76 | -0.261 | 0.436 | 0.769 | 0.645 | -0.236 (inactive) | -0.081 | 0.753 | 0.317 (inactive) | 0.072 | -1.57 (inactive) | 1.19 (inactive) | -0.253 (inactive) | -0.724 (inactive) | 0.127 (inactive) | -0.244 (inactive) | 0.945 | 0.023
CC(C)CNC(=O)[C@@]1(C)c2ccccc2C(=O)N(Cc2ccc(OC(F)(F)F)cc2)[C@H]1c1ccc(CO)cc1 | 1.69 | 1.68 | 0.65 | -0.249 | -0.358 | 3.03 | -0.481 (inactive) | 0.862 | 1.38 | 1.32 (inactive) | 0.518 | -1.51 (inactive) | 1.88 (inactive) | 0.329 (inactive) | -0.229 (inactive) | 0.726 (inactive) | 0.152 (inactive) | 1.75 | 0.149
C=CCC1=C[C@H]2[C@H]([C@@H]3C=C[C@]2(CC=C)C(=O)[C@]32CO2)[C@@]2(CO2)C1=O | -0.135 | 0.916 | -0.732 | -3.16 | -2.93 | 0.896 | 1.54 (inactive) | -0.201 | -2.08 | -1.33 (inactive) | 0.177 | -15.3 (active) | -1.92 (inactive) | -0.491 (inactive) | -0.763 (inactive) | 2.57 (inactive) | 1.51 (inactive) | -1.12 | 0.147
C[C@@H]1C=CCC(=O)OC[C@H]2O[C@@H](C=C[C@@H]2O)[C@H](C)C=CCC(=O)OC[C@H]2O[C@H]1C=C[C@@H]2O | -0.883 | 1.15 | 0.158 | 0.631 | -1.99 | 0.885 | 0.902 (inactive) | -0.744 | 0.92 | -0.573 (inactive) | -0.269 | -2.13 (inactive) | 0.689 (inactive) | -3.68 (inactive) | -2.89 (inactive) | 0.552 (inactive) | -1.41 (inactive) | 0.807 | -0.039
CO[C@@H]1COC(=O)CC=C[C@@H](C)[C@H](OC)COC(=O)CC=C[C@H]1C | 0.275 | 0.793 | 1.14 | -1.03 | 0.834 | 0.692 | 0.502 (inactive) | -0.793 | 1.21 | 0.756 (inactive) | 0.994 | -1.43 (inactive) | 0.176 (inactive) | -0.136 (inactive) | -0.658 (inactive) | 0.642 (inactive) | 0.505 (inactive) | 0.854 | 0.0891
O=C1OCCC=C[C@H]2OC34C=CCN(Cc5ccccc5)C(=O)[C@H]3N(CCO)C(=O)[C@@H]4C12 (some centres not stated) | -0.0905 | 1.64 | -0.781 | 0.918 | -0.125 | 0.207 | 0.903 (inactive) | 0.374 | 0.183 | -0.727 (inactive) | -0.21 | -1.5 (inactive) | 0.768 (inactive) | -1.19 (inactive) | -2.28 (inactive) | 1.27 (inactive) | 0.627 (inactive) | 0.47 | -0.569
COc1ccc(-c2ccccc2[C@@H]2N[C@H](C(=O)O)CC[C@H]2C)cc1 | 0.212 | 1.63 | -0.428 | 1.09 | -0.372 | 0.924 | 0.366 (inactive) | 0.1 | 0.614 | 0.597 (inactive) | 0.0637 | -0.611 (inactive) | 1.37 (inactive) | 0.577 (inactive) | 0.649 (inactive) | -0.892 (inactive) | 0.0279 (inactive) | 1.61 | -0.113
C=CCc1cccc([C@H]2N[C@H](C(=O)O)CC[C@@H]2C)c1 | 0.382 | 0.624 | -0.484 | -0.543 | 0.665 | 0.489 | -0.0728 (inactive) | 0.602 | 0.345 | 0.553 (inactive) | 0.615 | 0.182 (inactive) | 0.948 (inactive) | 1.09 (inactive) | 1.14 (inactive) | 0.0903 (inactive) | 0.129 (inactive) | 1.02 | -0.0476
[N-]=[N+]=NCc1ccccc1C[C@@]1(C(=O)N2CCOCC2)N=C(c2ccc(OCCCO)cc2)O[C@@H]1c1ccccc1N=[N+]=[N-] | -0.884 | 0.913 | -0.848 | -2.19 | -2.3 | 0.944 | 1.11 (inactive) | -0.982 | -0.891 | -1.75 (inactive) | 0.164 | -1.37 (inactive) | -1.22 (inactive) | 0.503 (inactive) | 1.12 (inactive) | 2.06 (inactive) | 0.612 (inactive) | -1.62 | 0.152
O=C1O[C@@H](c2ccccc2)[C@@H](c2ccccc2)N2[C@@H](c3ccc(O)cc3)[C@]3(C(=O)Nc4ccc(C#CC5(O)CCCCCC5)cc43)[C@@H](C(=O)Nc3nc4ccccc4s3)[C@H]12 | 1.46 | 2.07 | 0.417 | -1.55 | -1.97 | -2.15 | -0.444 (inactive) | -0.567 | 0.159 | 1.2 (inactive) | 0.527 | -0.657 (inactive) | 1.19 (inactive) | -0.067 (inactive) | 0.74 (inactive) | 0.597 (inactive) | 0.946 (inactive) | 0.88 | -0.184
COc1cc([C@@H]2N[C@H](C(=O)O)Cc3c2[nH]c2ccccc32)cc(OC)c1OC | 0.937 | 1.05 | -0.793 | -0.0434 | 0.407 | -0.737 | -0.135 (inactive) | -0.663 | 0.639 | 0.455 (inactive) | 0.384 | -0.61 (inactive) | 1.39 (inactive) | -1.7 (inactive) | -0.8 (inactive) | -0.105 (inactive) | 0.197 (inactive) | 1.03 | -0.227
CO[C@H]1COC(=O)[C@H](C)COC(=O)[C@H](Cc2ccccc2)NC(=O)CC=C[C@H]1C | 0.219 | -0.0092 | 0.284 | -0.0516 | 1.14 | 0.744 | 0.854 (inactive) | 0.433 | 0.213 | -0.36 (inactive) | 0.492 | -1.3 (inactive) | 0.62 (inactive) | -0.393 (inactive) | -0.954 (inactive) | 0.192 (inactive) | 0.144 (inactive) | 0.254 | -0.267
CCN1C(C)=C(C(=O)OC)[C@@H](c2ccccc2)N2C(=O)[C@](O)(C(=O)OC)[C@@H](c3ccccc3)C(C(=O)c3ccccc3)=C12 | 0.804 | 0.439 | 0.534 | 0.144 | -0.623 | 4.64 | 0.454 (inactive) | -0.602 | 0.229 | 2.64 (inactive) | 2.22 | -3.46 (inactive) | 1.06 (inactive) | 0.208 (inactive) | -0.785 (inactive) | 1.55 (inactive) | 1.39 (inactive) | 1.57 | -0.101
CO[C@H]1COC(=O)[C@@H](C)NC(=O)CC=C[C@@H](C)[C@H](OC)COC(=O)CC=C[C@@H]1C | 0.606 | 0.518 | 0.468 | 0.377 | 0.771 | 1.44 | 1.86 (inactive) | -0.0629 | 1.06 | 0.775 (inactive) | 1.16 | -2.42 (inactive) | 0.563 (inactive) | -0.336 (inactive) | -2.65 (inactive) | 1.03 (inactive) | 0.505 (inactive) | 0.477 | -0.271
CO[C@H]1COC(=O)CC=C[C@H](C)[C@@H](OC)COC(=O)CC=C[C@@H]1C | 1.09 | 0.569 | 1.06 | 0.244 | 0.859 | 1.36 | 0.425 (inactive) | -0.36 | 0.758 | 0.99 (inactive) | 1.4 | -1.65 (inactive) | 1.18 (inactive) | 0.522 (inactive) | -1.38 (inactive) | 1.2 (inactive) | 1.21 (inactive) | 0.749 | -0.199
